This passage reports Potency and activity change, negative = cytotoxicity results from PubChem BioAssay (Tox21).

Inconclusive results are not listed. Entries that show only a call come without a potency. Activity calls are given as the source filed them. Calls come from the whole dose curve; as a rule, active = well fitted cell-killing curve with a large enough effect in the repeat runs; inconclusive = weak or mixed curves, or effect the other way; inactive = flat fitted curve, though single readings scatter.

This assay can be described thus: qHTS assay to identify small molecule antagonists of the retinoid acid receptor (RAR) signaling pathway - cell viability counter screen (AID 1159551). Note: nearly all actives have a fitted effect of over 35% in size. As to conditions: C3RL4 cells viability, ATP luminescence (CellTiter-Glo), 6 h; series mostly up to 92.4 µM. An excerpt:
U.S. Tox21 Program National Center for Advancing Translational Sciences [NCATS] NIH Chemical Genomics Center [NCGC] U.S. Environmental Protection Agency [EPA] National Institutes of Environmental Health Sciences [NIEHS] National Toxicology Program [NTP] U.S. Food and Drug Administration [FDA] Tox21 Assay Overview: All-trans Retinoic acid (atRA) is the potent natural metabolite of retinol and plays an important role in normal embryonic development and maintenance of cellular phenotype in adult animals. atRA is the activating ligand for the retinoic acid receptors (RARs) which form heterodimers with retinoid X receptors (RXRs) on the retinoic acid response element (RARE). Through activation of the RAR/RXRs nuclear receptors, atRA regulates the transcription of a large number of protein-coding genes and regulatory RNAs. Intracellular levels of atRA are controlled by the retinol signaling pathway (RSP) that regulates the biosynthesis and catabolism of atRA to maintain physiological levels. Chemicals that interfere with the RSP can cause abnormal intracellular levels of atRA and therefore are potential developmental toxicants. To assess compounds for the potential adverse effect on embryonic development through interfering with retinol signaling, a cell-based RARE luciferase reporter gene assay was used. C3RL4 cell line (OARSA/CFSAN/FDA, Laurel, MD) was used to screen Tox21 10K compound library for identifying inhibitors of the RSP. Also cytotoxicity was assessed by determining the viability of cells based on the quantitation of ATP.
Tox21 Assay Protocol Summary: C3RL4 cells were seeded at 1,000/well in 4 uL of assay medium into white solid 1,536-well tissue culture plates (Greiner Bio-One North America Inc. Monroe, NC) using a Multidrop Combi (Thermo Scientific, Waltham, MA) dispenser. After incubation at 37 C and 5% CO2 for an overnight, 23 nL of compounds dissolved in DMSO, positive control or DMSO only were transferred by a Pintool station (Kalypsys, San Diego, CA). One ul of 1 uM (final concentration) of Retinol was added right after the compound addition by using a Flying Reagent Dispenser (FRD) (Aurora Discovery, San Diego, CA). After 6 hr incubation at 37 C and 5% CO2, 5 uL of CellTiter-Glo reagent (Promega Corporation, Madison, WI) was added to each assay plate using an FRD. Luminescence was quantified on a ViewLux plate reader (PerkinElmer, Waltham, MA) after 30 min incubation at room temperature.
For orientation: Quantitative high-throughput screening tests each substance at several concentrations.
Take `Cn1c(CCCC(=O)O)nc2cc(N(CCCl)CCCl)ccc21`: the Potency result is “inactive”.

On to `Cc1cccc2sc3nncn3c12`, for which the Potency result is “inactive”.

On to `O=C1CC(=O)NC(=O)N1`, for which the Potency result was “inactive”.

On to `CCC(C)(C#N)N=NC(C)(C#N)CC` (stereo not given), for which the Potency result is “inactive”.

As to `CCOC(=O)C(Cl)Cc1cc(-n2nc(C)n(C(F)F)c2=O)c(F)cc1Cl` (stereo not given), the Potency result is “inactive”.

On to `CCN(CC)C1CCCCC1`, for which the Potency result is “inactive”.

Take `CON(C)C(=O)Nc1ccc(Br)cc1`: the Potency entry is “inactive”.

With `C1CN2CCC1CC2`, the Potency entry is “inactive”.

Turning to `NC(=O)CS(=O)C(c1ccccc1)c1ccccc1` (stereo not given), the Potency entry was “inactive”.

As for `COC(=O)c1ccc(CBr)cc1`, the Potency entry was “inactive”.

Consider `O=CCCl`, for which the Potency result is “inactive”.

Turning to `COc1ccc(C=O)cc1O`, the Potency entry was “inactive”.

For `COP(=O)(OC)O/C(C)=C/C(=O)N(C)C`, the Potency entry was “inactive”.

Take `O=C(Cl)CCl`: the Potency result was “inactive”.

As for `O=C(Cl)C(Cl)Cl`, the Potency entry was “inactive”.

Take `CC1NCCOC1c1ccccc1` (stereo not given): the Potency entry was “inactive”.

As for `Brc1c(Br)c(Br)c(Br)c(Br)c1Br`, the activity change, negative = cytotoxicity is -4.22% [at 8.39 µM] (inactive).

As for `CCCCCCCCSC(=O)Oc1cc(Cl)nnc1-c1ccccc1`, the Potency result is “inactive”.

As to `N[C@@H]1C[C@H]1c1ccccc1`, the Potency result is “inactive”.

Consider `CCNc1nc(NCC)nc(SC)n1`, for which the Potency result was “inactive”.

In the case of `CCSC(=O)Cl`, the Potency entry was “inactive”.

Consider `COC1=CC(=O)O[C@@H](/C=C/c2ccccc2)C1`, for which the Potency entry is “inactive”.

For `S=C=S`, the Potency entry was “inactive”.

Consider `CCOC(=O)NC(C)(C)Cc1ccc(Cl)cc1`, for which the Potency entry was “inactive”.

Take `Cc1ccc(Cl)c(O)c1`: the Potency entry is “inactive”.

As to `CCC1(c2ccccc2)C(=O)N(COC)C(=O)N(COC)C1=O`, the Potency result was “inactive”.

For `C=CCc1cc(OC)c2c(c1)OCO2`, the Potency result is “inactive”.

On to `CC(=O)CN(CC(C)=O)N=O`, for which the Potency result was “inactive”.

In the case of `O=C(NC(=O)c1c(F)cccc1F)Nc1cc(Cl)c(F)c(Cl)c1F`, the Potency entry is “inactive”.

On to `ClC1=C(Cl)C2(Cl)C(CBr)CC1(Cl)C2(Cl)Cl` (stereo not given), for which the Potency entry is “inactive”.

In the case of `CCN[C@@H](C)Cc1ccccc1`, the Potency result is “inactive”.

With `CNC(=O)O/N=C(/CSC)C(C)(C)C`, the Potency entry was “inactive”.

`C/C(=N\NC(=O)Nc1cc(F)cc(F)c1)c1ncccc1C(=O)O`: the Potency result was “inactive”.

On to `O=C(CCl)NCO`, for which the Potency result is “inactive”.

Take `NNC(N)=O`: the Potency entry was “inactive”.

With `CCCN1CCC[C@@H]2Cc3[nH]ncc3C[C@H]21`, the Potency result was “inactive”.

For `CC#Cc1cc(C)nc(Nc2ccccc2)n1`, the Potency result was “inactive”.

On to `CC(C)[N+](C)(CCC(C(N)=O)(c1ccccc1)c1ccccc1)C(C)C`, for which the Potency result was “inactive”.

As for `O=c1[nH]oc2c1CCNC2`, the Potency entry was “inactive”.

Turning to `CCOC(=O)C(SP(=S)(OC)OC)c1ccccc1` (stereo not given), the Potency result is “inactive”.
